Source: PubChem (The Scripps Research Institute Molecular Screening Center)
Rows were chosen to be rich in hits. Some 4.2% of all compounds tested hit in one or more screens of this group.
ssDAF-12 act: S. stercoralis DAF-12 nuclear receptor activators, primary screen, cell-based, luminescence, HEK293, GRIP1 co-expression, lit1-tk-luc; 370,000 compounds, 1% hits; HEK293 ssDAF-12/GRIP1 lit1-tk-luc reporter; % of 3 µM dafachronic acid response; activation, % at 6.8 µM; Nuclear hormone receptor DAF-12 (Strongyloides stercoralis);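 active = activation above the mean over all tested compounds plus 3 SD, cut at about 0.9% in these data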;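 also: 0% = DMSO-only wells and 100% = 3 µM delta7-dafachronic acid wells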
hgDAF-12 ag: H. glycines DAF-12 receptor agonists, primary screen, cell-based, luminescence, HEK293, GAL4 fusion, UAS-luciferase; Nuclear hormone receptor DAF-12 (Heterodera glycines), GAL4 fusion; activation, % at 6.8 µM; AID 687014, 2013; 370,000 compounds, 1.8% hits; HEK293 GAL4-hgDAF12 UAS-luciferase reporter, agonist luminescence; normalized to butyrate control;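 active = activation above a cutoff set at the mean of all screened compounds plus 3 SD, cut at about 10% in these data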;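 also: 0% = DMSO wells and 100% = sodium butyrate wells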
DAX1 StAR inh: DAX1 (NR0B1) inhibitors on StAR promoter, primary screen, cell-based, luminescence, SF-1 (NR5A1), full-length DAX-1. 370,000 compounds, 1.1% hits. inhibition, % at 6.8 µM. HEK293T StAR-luciferase reporter, SF-1/DAX-1 repression relief;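 active = inhibition above the mean over all tested compounds plus 3 SD, cut at about 3.6% in these data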;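 also: 0% = DAX-1 cells with DMSO and 100% = cells lacking DAX-1 with DMSO; higher inhibition means more luminescence from relief of DAX-1 repression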
SMARCA2 activ: SMARCA2 (BRM) function activators, primary screen, cell-based, luminescence, high throughput. AID 652017, 2013. activation, % at 9.1 µM. MG213 cells, MMTV-luciferase reporter, dexamethasone, overnight. 370,000 compounds, 1% hits; in the data active = activation above about 7.8%;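 also: 0% = vehicle wells and 100% = reference activator wells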
hcDAF-12 act: H. contortus DAF-12 nuclear receptor activators, primary screen, cell-based, luminescence, HEK293, lit1-tk-luc reporter; activation, % at 6.8 µM; 370,000 compounds, 1.4% hits; AID 652067, 2013; HEK293 hcDAF-12 lit1-tk-luc reporter; 0% DMSO, 100% Δ7-dafachronic acid;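 active = activation above the mean of all tested compounds plus 3 SD, cut at about 5.5% in these data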;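 also: 100% = response to 3 µM Δ7-dafachronic acid high control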
SMARCA2 conf: SMARCA2 (BRM) function activators, confirmation, cell-based, luminescence, triplicate. shares compounds with SMARCA2 activ. MG213 cells, MMTV-luciferase with dexamethasone, overnight; MG213 cells expressing E1A, Rb sequestered; DMSO wells 0%, reference activator 100%. activation, % at 9.1 µM. 3,500 compounds, 30% hits. AID 652260, 2013;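 active = activation above its plate's cutoff, the mean activation of tested wells plus 3 SD, cut at about 7.9% in these data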
GAL4-VP16 Luc: GAL4-VP16 luciferase reporter activation, counter-screen for SMARCA2 (BRM) activator project, cell-based, pG5luc, luminescence, high throughput. shares compounds with SMARCA2 activ. HEK293 GAL4-VP16 pG5luc reporter; scaled: DMSO wells 0%, SAHA wells 100%. activation, % at 9.1 µM. 3,500 compounds, 41% hits. AID 686939, 2013;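 active = activation above the solvent-only control well mean plus 3 SD, averaged across control plates, cut at about 5.2% in these data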
An asterisk follows results filed as active; . = not tested or not shown.

SMILES	ssDAF-12 act	hgDAF-12 ag	DAX1 StAR inh	SMARCA2 activ	hcDAF-12 act	SMARCA2 conf	GAL4-VP16 Luc
COc1cccc(C(=O)Nc2ccc(NC(=O)c3ccco3)nc2)c1	-0.7	7.0	0.6	9.7*	-0.5	11.7*	12.2*
O=C1CCC(C(=O)N2CCCCCC2)CN1Cc1cccc(C(F)(F)F)c1 (stereo unspecified)	-1.0	-1.0	-0.2	9.2*	-2.7	-0.3	-1.0
O=C(Nc1ccc(N2CCOCC2)nc1)c1ccccc1Cl	-0.9	2.8	0.7	9.6*	0.1	1.7	2.4
Cc1ccccc1NC(=O)c1onc2c1CCCC2	-0.1	10.0	2.3	8.2*	3.3	6.9	8.1*
Cc1cc(=O)[nH]c(SCC(=O)Nc2ccc(Cl)cc2)n1	-0.8	-2.6	-0.1	-4.9	-0.1	.	.
COc1cc(/C=C2/CCCC(C(=O)C(F)(F)F)=C2O)ccc1O	-1.6	-0.6	0.7	1.1	-1.4	.	.
CCC(=O)Nc1cc(C(=O)OCC(=O)c2ccccc2)ccc1C	-0.2	10.3	2.0	11.1*	4.1	4.1	7.7*
Nc1cc(C(=O)c2ccccc2)ccc1N1CCOCC1	-0.4	1.3	0.9	-1.5	0.8	.	.
COc1ccccc1C1c2c(ncn(-c3ccccc3)c2=N)Oc2ccc3ccccc3c21 (stereo unspecified)	-1.2	5.5	.	.	-0.9	.	.
COc1ccccc1CC(=O)N1CCC(CCC(=O)NC2CC2)CC1	-1.5	-0.5	-0.2	8.8*	1.7	-2.8	1.4
CCNC(=O)N(C)[C@H]1C[C@H]2c3[nH]c4c(-c5cccc(C)c5)cccc4c3CCN2C(=O)[C@H]1[C@H](C)O	-1.3	-0.6	-0.8	-1.6	-2.2	.	.
O=C(NCc1nnc(SCC(=O)N2CCc3ccccc32)o1)c1ccco1	-1.4	-1.2	-0.3	0.1	-0.8	.	.
CCN(CC)CCNC(=O)C(Cl)=C1C(Cl)=C(Cl)C(Cl)=C1Cl	-0.7	-9.7	0.0	10.2*	1.2	21.1*	2.2
COc1ccc(Nc2nc3cc(-c4sccc4C)sc3c(=O)n2C)cc1OC	-0.5	9.3	-2.7	9.3*	0.2	3.5	8.4*
Cc1ccccc1C(=O)N1CCN(c2ccc(NC(=O)c3ccc([N+](=O)[O-])o3)cc2)CC1	-1.2	3.4	-0.9	12.8*	0.9	-4.4	3.2
Cc1ccc(C(=O)Nc2nc3ccccc3c(=O)s2)cc1	-1.1	4.2	1.5	17.2*	0.9	6.6	6.3*
CC(C)CN(C)C(=O)CCc1nnc(Cc2cccc(C(F)(F)F)c2)o1	-0.8	11.4*	2.2	8.4*	2.3	6.1	5.2*
COCC#Cc1ccc(CC[C@H]2O[C@H]3CC[C@@H](CO)O[C@H]3C[C@H]2n2cc(C(C)(C)O)nn2)cc1	-0.8	-1.5	0.3	-1.0	-0.5	.	.
Cc1ccc(-c2nnc(NC(=O)c3ccco3)s2)cc1	-0.5	6.4	0.4	9.2*	1.8	12.7*	12.1*
CC(C)C(=O)Nc1cccc(NC(=O)c2ccc(Cl)cc2Cl)c1	-1.8	-3.7	0.2	8.5*	-0.4	0.0	2.7
CCOC(=O)[C@]12CCCC3=C1N(CCC3)C(=O)[C@@H](CC(=O)N1CCN(C(=O)c3ccco3)CC1)C2	-0.7	3.9	-0.4	-3.1	2.0	.	.
O=C1c2ccccc2C(=O)c2cc(NC(=O)C3CC3)ccc21	-1.1	7.1	1.9	-0.3	4.9	.	.
NC(=O)c1sc2nc(-c3ccccc3)ccc2c1N	-0.7	9.5	1.4	8.1*	1.6	6.8	10.5*
Nc1ccccc1-c1ccccc1N	-0.7	-0.1	0.0	0.5	0.0	.	.
COc1ccc(/C=C2\OC(=O)c3c(OC)cccc32)cc1OC	-0.6	9.6	3.5	8.6*	0.4	22.1*	13.9*
SMILES	ssDAF-12 act	hgDAF-12 ag	DAX1 StAR inh	SMARCA2 activ	hcDAF-12 act	SMARCA2 conf	GAL4-VP16 Luc
CC(C)(C)NC(=O)NC(=O)COc1ccccc1C#N	-0.4	8.9	3.2	9.7*	1.7	3.4	12.2*
C=CS(=O)(=O)N(Cc1ccc(C)cc1)[C@@H](CO)C(=O)OC	-1.3	0.7	-3.5	-1.1	-2.9	.	.
CC(=O)CC[C@H]1CC[C@]2(CCCN(S(C)(=O)=O)C2)O1	-1.1	4.0	0.0	-5.0	0.1	.	.
COC(=O)[C@]12CCCCC=C1N(CCc1ccc(OC)c(OC)c1)C(=O)[C@H](CC(=O)NCc1cccs1)C2	-0.5	-2.1	-1.0	-0.2	0.7	.	.
Cc1ccc2nc(-c3ccc(Cl)cc3)c(Cc3cccc(F)c3)n2c1	0.2	8.3	3.0	0.7	-0.1	.	.
O=C(Nc1nc2ccsc2c(=O)s1)c1ccco1	-0.7	7.5	0.3	13.5*	1.0	10.0*	6.4*
Fc1ccc2nc(-c3ccc(CN4CCC5(CC4)CNc4ccccc45)cc3)c(-c3ccccc3)nc2c1	-0.1	4.1	-0.4	-1.8	0.8	.	.
O=C(C(=O)N1CCN(C(=O)c2cccs2)CC1)c1cccc(C(F)(F)F)c1	-1.3	-1.6	0.6	-3.1	-0.7	.	.
CCCOc1ccc(C(=O)NNC(=S)NC(=O)c2cccs2)cc1	0.1	-0.1	-0.9	13.0*	-1.1	2.9	-0.1
O=C(c1cc2cc(Br)ccc2o1)N1CCN(c2ccccc2)CC1	-0.3	4.8	3.0	8.1*	1.4	1.1	4.7
O=C(NCC1COCCO1)C1CCN(S(=O)(=O)c2cccs2)CC1 (stereo unspecified)	-1.5	2.4	-0.3	-2.2	-1.0	.	.
C[C@H](O)[C@@H]1CN2CCc3ccc(-c4ccc5c(c4)OCO5)cc3[C@@H]2C[C@@H]1N(C)CC1CCCCC1	-1.3	3.2	-0.8	0.0	-1.4	.	.
COc1cccc(-c2nn3c(-c4cccc(C)c4)nnc3s2)c1	-0.7	4.3	1.7	10.5*	0.1	5.0	5.0
CCC(=O)c1ccc(OCC(=O)O)cc1	-1.8	-1.0	0.5	-1.3	0.9	.	.
CC(=O)NCCCC(=O)NC(CCC(=O)OCc1ccccc1)C(=O)OCc1ccccc1 (stereo unspecified)	-2.0	0.8	1.8	8.0*	-0.9	-2.6	0.7
